Measured values from the supplement of paper PMC6555819.

Key:
Assay in all cases: PBM binding z-score (relative to random genomic background probes); higher = stronger binding; sequences stand for … in GC…GCGATTGACAGCGTAGAATGAAGG
[1] = system: FXR:RXRa (NR concentration 270 nM, RXRa partner concentration 90 nM)
Method in brief: (§1)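 Custom Agilent 4×180K protein-binding microarrays carried double-stranded probes, each with a 34-nt variable region. These regions held direct-repeat seeds, single-nucleotide variants, half-site ablations and random human genomic background sequences. Ligand-free nuclear receptor dimers were incubated on the arrays for 1 h, antibodies against each partner (one per run) detected binding, and scanned fluorescence was regression-normalized. Binding z-scores take the random background probes as reference.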

[2] = system: LXRa:RXRa (NR concentration 270 nM, RXRa partner concentration 90 nM)
Method in brief: as §1

[3] = system: LXRa homodimer (NR concentration 270 nM)
Method in brief: as §1

[4] = system: LXRb:RXRa (NR concentration 270 nM, RXRa partner concentration 90 nM)
Method in brief: as §1

[5] = system: LXRb homodimer (NR concentration 270 nM)
Method in brief: as §1

[6] = system: PPARa:RXRa (NR concentration 270 nM, RXRa partner concentration 90 nM)
Method in brief: as §1

[7] = system: PPARg:RXRa (NR concentration 180 nM, RXRa partner concentration 90 nM)
Method in brief: as §1

[8] = system: PPARg:RXRa 270nM:90nM, anti-RXR (NR concentration 270 nM, RXRa partner concentration 90 nM)
Method in brief: as §1

[9] = system: PPARg:RXRa 30nM:10nM, anti-RXR (NR concentration 30 nM, RXRa partner concentration 10 nM)
Method in brief: as §1

[10] = system: PPARg:RXRa 90nM:30nM, anti-RXR (NR concentration 90 nM, RXRa partner concentration 30 nM)
Method in brief: as §1

[11] = system: PPARg:RXRa DBDmut IVT, anti-RXR (DBD mutation: RXRa K156A/R161A, NR concentration 270 nM, RXRa partner concentration 90 nM)
Method in brief: as §1

[12] = system: PPARg:RXRa IVT, anti-PPARg (NR concentration 270 nM, RXRa partner concentration 90 nM)
Method in brief: as §1

[13] = system: PPARg DBDmut:RXRa IVT, anti-PPARg (DBD mutation: PPARg1 K132A/R137A, NR concentration 270 nM, RXRa partner concentration 90 nM)
Method in brief: as §1

[14] = system: PPARg DBDmut IVT, anti-PPARg (DBD mutation: PPARg1 K132A/R137A, NR concentration 270 nM)
Method in brief: as §1

[15] = system: PPARg homodimer (NR concentration 180 nM)
Method in brief: as §1

[16] = system: PXR:RXRa (NR concentration 270 nM, RXRa partner concentration 90 nM)
Method in brief: as §1

[17] = system: PXR homodimer (NR concentration 270 nM)
Method in brief: as §1

[18] = system: RARa:RXR (NR concentration 270 nM, RXRa partner concentration 90 nM)
Method in brief: as §1

[19] = system: RARa homodimer (NR concentration 270 nM)
Method in brief: as §1

[20] = system: RARb:RXRa (NR concentration 270 nM, RXRa partner concentration 90 nM)
Method in brief: as §1

Sequence	PBM binding z-score [1]	PBM binding z-score [2]	PBM binding z-score [3]	PBM binding z-score [4]	PBM binding z-score [5]	PBM binding z-score [6]	PBM binding z-score [7]	PBM binding z-score [8]	PBM binding z-score [9]	PBM binding z-score [10]	PBM binding z-score [11]	PBM binding z-score [12]	PBM binding z-score [13]	PBM binding z-score [14]	PBM binding z-score [15]	PBM binding z-score [16]	PBM binding z-score [17]	PBM binding z-score [18]	PBM binding z-score [19]	PBM binding z-score [20]
GATACAGGGTCAGCCAGAGGCCAGAGTATGGAAA	4.61	2.94	-0.284	2.56	-0.975	4.69	4.13	3.7	0.98	2.28	1.1	2.63	0.315	-0.142	2.32	3.4	-0.204	4.58	0.402	4.19
ATATGTAGGTTGTCGGGTCATTCAGTTTGCGCAT	2.12	2.15	1.45	2.65	0.953	3.6	2.89	3.27	1.09	2.63	4.37	4.47	1.87	1.67	2.56	3.63	8.53	3.15	1.78	2.08
CCTACTGGGCCTCGAAAGGTCATTGATTCAGTGA	3.05	3.94	4.13	3.74	0.187	4.05	1.44	2.98	0.556	1.97	2.57	3.15	-1.13	-0.00532	2.06	4.88	1.11	4.9	0.198	3.66
TCTATTAGTTGATAAGGGCAACCGAAACAGCGGA	0.612	0.486	0.203	0.463	0.396	0.736	0.322	1.86	3.81	2.97	1.65	0.714	0.803	1.07	0.853	0.671	0.649	0.881	0.996	1.6
GATACAGGGTCAAGACCAGAGTACGCGTATTGAT	6.27	3.79	0.0908	3.63	0.0748	5.37	5.25	4.91	1.75	3.56	1.96	3.52	1.38	0.619	1.49	3.34	0.195	3.93	0.851	4.28
TAGCCTAGGTCAGATCGGGCCAGTAGACGCTATA	2.39	0.985	-0.414	0.183	-0.713	1.45	0.406	0.586	-0.637	0.224	0.0206	1.03	-0.87	-1.34	0.0238	0.619	-0.847	0.622	-1.52	2.99
AGAATGAGGTTATTAAGATCAGGGTATTGCGGTC	1.3	1.29	0.345	1.09	0.122	2.46	1.41	1.62	0.322	0.93	3.41	2.66	0.601	0.558	1.18	1.21	1.07	1.28	0.859	1.32
TTACCAAGGTGAGCTGAGGTCGTTGAACCAACTC	1.78	1.48	-0.292	0.787	-0.885	1.88	0.111	0.783	-0.445	0.391	0.903	1.83	-0.507	-1.13	-0.0477	5.01	0.275	2.19	-0.877	1.79
CAAACTAGGTCTAGGTCAAAGTCGGTTTGTGCCA	1.86	2.04	1.3	1.73	0.0723	3.34	2.95	3.82	1.2	3.03	4.21	4.82	0.191	0.991	1.41	1.7	0.0565	2.06	-0.42	2.67
CCTACTGGGACAAGGTCATTGATCAGTCAAAGCA	3.62	3.43	1.26	3.06	0.0323	4.22	4.54	4.7	1.99	3.78	3.79	4.66	-0.0252	-0.0828	2.28	3.8	1.59	3.89	0.375	3.26
CGTCCAACGTCAATGCTAGGTCAGTGAAAGCATT	-0.119	0.271	0.545	0.323	-0.372	0.371	-0.0757	-0.424	-0.443	-0.334	0.0923	0.146	-0.91	-0.198	-0.138	0.124	-0.688	0.602	-0.434	1.33
GGAACGAGGGCATTCGAGTTGGTAGCATGGCGAT	0.825	0.72	-0.575	-0.0954	-1.08	1.06	0.508	0.442	-0.573	-0.227	3.06	2.06	-0.924	0.13	-0.0441	2.69	0.354	0.386	-0.393	1.86
TATAGCAGGCCAGAGGGTCACTCAAGAGGTACGG	1.02	1.2	-0.173	1.21	-0.338	2.59	2.56	3.15	1.56	3.12	-0.0119	1.41	0.475	-0.0534	1.11	1.73	-0.392	2.46	-0.269	2.09
TCTGCTAGGTCAGTAGGTCAGCTAACGAGCTGCC	1.81	1.55	0.12	1.18	-0.0966	3.55	4.84	5	2.51	4.29	4.75	6.23	0.586	0.0507	0.729	1.3	-0.386	2.58	-1.38	3.79
TCTTGTAGATCAATAGAGGTTGAGAAAGTGCGCT	0.33	0.354	-0.0207	0.212	-0.126	0.471	-0.324	1.44	2.63	1.98	1.55	0.494	0.467	0.307	-0.399	1.01	-0.0662	0.48	-0.121	-0.0211
